{"source": "PubChem BioAssay (Tox21)", "note": "Results filed as inconclusive are left out. Where a call stands in place of a potency, no number is given. Values without a mark were called inactive. The source made the active and inactive calls. The call rests on the fitted dose curve; in most records, active means well fitted curve in the direction sought with a large enough effect in the signal ratio in the repeat runs (not every such curve was filed as active); inconclusive means weak or mixed curves, or effect the other way; inactive means no such curve, though single readings can be large or run the other way; the % refers to the signal ratio.", "data": [{"target": "Estrogen receptor (Homo sapiens) (UniProt P03372)", "sequence (P03372 whole entry, looked up)": "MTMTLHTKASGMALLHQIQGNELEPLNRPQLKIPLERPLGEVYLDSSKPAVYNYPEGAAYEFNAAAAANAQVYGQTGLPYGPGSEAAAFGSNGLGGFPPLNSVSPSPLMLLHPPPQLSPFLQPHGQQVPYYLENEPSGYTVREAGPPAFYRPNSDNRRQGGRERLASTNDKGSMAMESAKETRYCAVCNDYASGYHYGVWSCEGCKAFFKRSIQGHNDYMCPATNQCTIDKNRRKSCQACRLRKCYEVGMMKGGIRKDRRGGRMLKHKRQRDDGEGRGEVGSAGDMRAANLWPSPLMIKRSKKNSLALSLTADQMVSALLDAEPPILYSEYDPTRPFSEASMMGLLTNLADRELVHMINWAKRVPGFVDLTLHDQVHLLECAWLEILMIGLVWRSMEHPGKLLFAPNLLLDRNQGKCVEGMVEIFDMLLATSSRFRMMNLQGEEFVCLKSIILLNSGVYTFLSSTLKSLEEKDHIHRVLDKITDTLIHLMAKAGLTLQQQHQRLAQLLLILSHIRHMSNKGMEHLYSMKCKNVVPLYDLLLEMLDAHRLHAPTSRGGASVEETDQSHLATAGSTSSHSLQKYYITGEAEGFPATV", "assay": "qHTS assay to identify small molecule antagonists of the estrogen receptor alpha (ER-alpha) signaling pathway (AID 743069)", "details": "HEK293 ER-alpha-UAS-bla, beta-lactamase ratio, antagonist mode; series mostly up to 69.4 µM", "text": "National Center for Advancing Translational Sciences [NCATS]\nNIH Chemical Genomics Center [NCGC]\nU.S. Environmental Protection Agency [EPA]\nNational Institutes of Environmental Health Sciences [NIEHS]\nNational Toxicology Program [NTP]\nU.S. Food and Drug Administration [FDA]\nEstrogen receptor (ER), a nuclear hormone receptor, plays an important role in development, metabolic homeostasis and reproduction. Two subtypes of ER, ER-alpha and ER-beta have similar expression patterns with some uniqueness in both types. Endocrine disrupting chemicals (EDCs) and their interactions with steroid hormone receptors like ER causes disruption of normal endocrine function. To identify the compounds that inhibit ER signaling, an ER-alpha-UAS-bla GripTiteTM cell line (Invitrogen, Carlsbad, CA, USA) containing a beta-lactamase reporter gene under the control of an Upstream Activator Sequence (UAS) stably integrated into HEK293 cells was used to screen the Tox21 10K compound library.\nTox21 Assay Protocol Summary:\nER-alpha-bla cells were cultured in assay medium containing 2% charcoal stripped FBS overnight in the culture flasks before the assay was performed. The cells were dispensed at 5,000 cells/5 uL of assay medium per well into black wall/clear-bottom 1536-well plates using a Multidrop Combi (ThermoFisher Scientific, Waltham, MA) dispenser. After the assay plates were incubated at a 37C and 5% CO2 for 4 hr, 23 nL of compounds dissolved in DMSO, positive controls or DMSO only was transferred to the assay plate by a Pintool station (Kalypsys, San Diego, CA), followed by addition of 1 uL of 17beta-estradiol in assay medium using a Flying Reagent Dispenser (Aurora Discovery, San Diego, CA). The plates were incubated at 37C and 5% CO2 for 18 hr. Then 1 uL of LiveBLAzerTM B/G FRET substrate was added using a Flying Reagent Dispenser, the plates were incubated at room temperature for 2 hours, and fluorescence intensity was measured by an Envision plate reader (PerkinElmer, Shelton, CT).", "values": [{"compound": "OC1CCCCC1", "Potency": "inactive"}, {"compound": "NC(N)=S", "Potency": "inactive"}, {"compound": "CCCCCCCCCCCCCC(=O)O", "Potency": "inactive"}, {"compound": "CN1CCCC1=O", "Potency": "inactive"}, {"compound": "COc1ccc([C@@H]2CC(=O)c3c(O)cc(O[C@@H]4O[C@H](CO[C@@H]5O[C@@H](C)[C@H](O)[C@@H](O)[C@H]5O)[C@@H](O)[C@H](O)[C@H]4O)cc3O2)cc1OC", "Potency": "inactive"}, {"compound": "COc1ccc(N)c(OC)c1", "Potency": "inactive"}, {"compound": "COCN(COC)c1nc(N(COC)COC)nc(N(COC)COC)n1", "Potency": "inactive"}, {"compound": "Cc1cc(C)c(O)c(C)c1", "Potency": "inactive"}, {"compound": "CCCCCCCC(=O)O", "Potency": "inactive"}, {"compound": "CCCCCCCCCCCC(=O)N(C)CC(=O)O", "activity, negative = inhibition": "-5.64% [at 6.71 µM]"}, {"compound": "Cc1ccccc1Cl", "Potency": "inactive"}, {"compound": "CC(C)(CO)CO", "Potency": "inactive"}, {"compound": "OC[C@H]1O[C@@H](Oc2ccc(O)cc2)[C@H](O)[C@@H](O)[C@@H]1O", "Potency": "inactive"}, {"compound": "CCCN(CCC)C(=O)SCC", "Potency": "inactive"}, {"compound": "CC(=O)OC(C)(C)C1CC=C(C)CC1", "note": "(stereo not given)", "Potency": "inactive"}, {"compound": "O=C1CCCCCCCCCCC1", "Potency": "inactive"}, {"compound": "CC(=O)OC/C=C(\\C)CCC=C(C)C", "Potency": "inactive"}, {"compound": "CC(=O)CC(=O)N(C)C", "Potency": "inactive"}, {"compound": "CC(=O)c1nccs1", "Potency": "inactive"}, {"compound": "OB(O)O", "Potency": "inactive"}, {"compound": "CC(C)c1ccc(C(C)C)cc1", "Potency": "inactive"}, {"compound": "Nc1cccc(N)n1", "Potency": "inactive"}, {"compound": "Cc1ccc([N+](=O)[O-])cc1N", "Potency": "inactive"}, {"compound": "O=[N+]([O-])c1ccccc1C(F)(F)F", "Potency": "inactive"}, {"compound": "CC(C)=CCC/C(C)=C/C=O", "Potency": "inactive"}, {"compound": "O=C1C(N(CO)C(=O)NCO)N(CO)C(=O)N1CO", "note": "(stereo not given)", "Potency": "inactive"}, {"compound": "CCCCCCCCO", "Potency": "inactive"}, {"compound": "Cc1ccncc1", "Potency": "inactive"}, {"compound": "O=C(Cl)c1ccc(C(=O)Cl)cc1", "Potency": "inactive"}, {"compound": "NC(=O)NC(N)=O", "Potency": "inactive"}, {"compound": "N#CCC(=O)O", "Potency": "inactive"}, {"compound": "Cc1cc(C)cc(O)c1", "Potency": "inactive"}, {"compound": "CCCCC(=O)O", "Potency": "inactive"}, {"compound": "O=Cc1ccc(CO)o1", "Potency": "inactive"}, {"compound": "OCC(CO)(CO)CO", "Potency": "inactive"}, {"compound": "Nc1cccc(C(F)(F)F)c1", "Potency": "inactive"}, {"compound": "OCC(O)CS", "note": "(stereo not given)", "Potency": "inactive"}, {"compound": "COC(=O)CCCCC(=O)OC", "Potency": "inactive"}, {"compound": "CN=C(NC#N)NCCSCc1nc[nH]c1C", "Potency": "inactive"}, {"compound": "CCc1cccc(CC)c1N", "Potency": "inactive"}]}]}
